PMC5540273 (PLoS ONE, 2017)
Like-named read-outs stand apart in the source and are kept apart here.

Legend:
[1] = tested on: T1, GRK3; details: concentration: 1 μM, replicates: in singlicate; n = 1
T1 construct: gene ADRBK2

[2] = tested on: GRK4; details: concentration: 1 μM, replicates: in singlicate; n = 1
[3] = tested on: GRK7; details: concentration: 1 μM, replicates: in singlicate; n = 1
[4] = tested on: GSK3A; details: concentration: 1 μM, replicates: in singlicate; n = 1
[5] = tested on: GSK3B; details: n = 1
[6] = tested on: T2, HASPIN; details: concentration: 1 μM, replicates: in singlicate; n = 1
T2 construct: gene GSG2

[7] = tested on: HCK; details: concentration: 1 μM, replicates: in singlicate; n = 1
[8] = tested on: HIPK1; details: concentration: 1 μM, replicates: in singlicate; n = 1
[9] = tested on: HIPK2; details: concentration: 1 μM, replicates: in singlicate; n = 1
[10] = tested on: HIPK3; details: concentration: 1 μM, replicates: in singlicate; n = 1
[11] = tested on: HIPK4; details: concentration: 1 μM, replicates: in singlicate; n = 1
[12] = tested on: HPK1; details: concentration: 1 μM, replicates: in singlicate; n = 1
[13] = tested on: HUNK; details: concentration: 1 μM, replicates: in singlicate; n = 1
[14] = tested on: ICK; details: concentration: 1 μM, replicates: in singlicate; n = 1
[15] = tested on: IGF1R; details: concentration: 1 μM, replicates: in singlicate; n = 1
[16] = tested on: T3, IKK-alpha; details: concentration: 1 μM, replicates: in singlicate; n = 1
T3 construct: gene CHUK

[17] = tested on: T4, IKK-beta; details: concentration: 1 μM, replicates: in singlicate; n = 1
T4 construct: gene IKBKB

[18] = tested on: T5, IKK-epsilon; details: concentration: 1 μM, replicates: in singlicate; n = 1
T5 construct: gene IKBKE

[19] = tested on: INSRR; details: concentration: 1 μM, replicates: in singlicate; n = 1
[20] = tested on: INSR; details: concentration: 1 μM, replicates: in singlicate; n = 1
[21] = concentration: 1 μM, replicates: in singlicate
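Further: KINOMEscan kinase panel screen.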

## Cn1cncc1C(=O)NC1CCN(c2ccnc(Nc3ccc(F)cc3)n2)C1 (centres unmarked) [GSK1379717]
[1]
  %Inh: 0%
[2]
  %Inh: 0%
[3]
  %Inh: 0%
[4]
  %Inh: 12%
[5]; [21]
  %Inh: 8%
[6]
  %Inh: 0%
[7]
  %Inh: 0%
[8]
  %Inh: 0%
[9]
  %Inh: 0%
[10]
  %Inh: 3%
[11]
  %Inh: 0%
[12]
  %Inh: 68%
[13]
  %Inh: 0%
[14]
  %Inh: 31%
[15]
  %Inh: 0%
[16]
  %Inh: 25%
[17]
  %Inh: 17%
[18]
  %Inh: 33%
[19]
  %Inh: 0%
[20]
  %Inh: 10%

## O=C1NC(=O)C(c2ccc(Cl)cc2)=C1Nc1cccc(Cl)c1 [SB-317651]
[1]
  %Inh: 0%
[2]
  %Inh: 21%
[3]
  %Inh: 30%
[4]
  %Inh: 0%
[5]; 1 µM
  %Inh: 15%
[6]
  %Inh: 0%
[7]
  %Inh: 0%
[8]
  %Inh: 19%
[9]
  %Inh: 34%
[10]
  %Inh: 0%
[11]
  %Inh: 0%
[12]
  %Inh: 12%
[13]
  %Inh: 0%
[14]
  %Inh: 28%
[15]
  %Inh: 0%
[16]
  %Inh: 0%
[17]
  %Inh: 0%
[18]
  %Inh: 0%
[19]
  %Inh: 0%
[20]
  %Inh: 11%

## CN1c2ccc(-c3ccc(C(N)=O)cc3)cc2-c2[nH]ncc2S1(=O)=O
[1]
  %Inh: 0%
[2]
  %Inh: 0%
[3]
  %Inh: 0%
[4]
  %Inh: 25%
[5]; [21]
  %Inh: 13%
[6]
  %Inh: 28%
[7]
  %Inh: 0%
[8]
  %Inh: 41%
[9]
  %Inh: 23%
[10]
  %Inh: 19%
[11]
  %Inh: 4%
[12]
  %Inh: 28%
[13]
  %Inh: 0%
[14]
  %Inh: 0%
[15]
  %Inh: 5%
[16]
  %Inh: 0%
[17]
  %Inh: 0%
[18]
  %Inh: 0%
[19]
  %Inh: 0%
[20]
  %Inh: 0%

## NS(=O)(=O)c1cccc(N/C=C2\C(=O)Nc3ccc(S(=O)(=O)Cc4c(Cl)cccc4Cl)cc32)c1 [GSK398099]
[1]
  %Inh: 0%
[2]
  %Inh: 0%
[3]
  %Inh: 0%
[4]
  %Inh: 0%
[5]; [21]
  %Inh: 20%
[6]
  %Inh: 4%
[7]
  %Inh: 0%
[8]
  %Inh: 0%
[9]
  %Inh: 0%
[10]
  %Inh: 12%
[11]
  %Inh: 0%
[12]
  %Inh: 49%
[13]
  %Inh: 0%
[14]
  %Inh: 15%
[15]
  %Inh: 0%
[16]
  %Inh: 0%
[17]
  %Inh: 15%
[18]
  %Inh: 26%
[19]
  %Inh: 0%
[20]
  %Inh: 5%

## O=c1cc(N2CCOCC2)nc2n(Cc3ccccc3F)ccn12 [GSK2297428]
[1]
  %Inh: 0%
[2]
  %Inh: 0%
[3]
  %Inh: 0%
[4]
  %Inh: 80%
[5]; [21]
  %Inh: 3%
[6]
  %Inh: 35%
[7]
  %Inh: 0%
[8]
  %Inh: 33%
[9]
  %Inh: 0%
[10]
  %Inh: 35%
[11]
  %Inh: 0%
[12]
  %Inh: 34%
[13]
  %Inh: 0%
[14]
  %Inh: 0%
[15]
  %Inh: 7%
[16]
  %Inh: 0%
[17]
  %Inh: 0%
[18]
  %Inh: 0%
[19]
  %Inh: 0%
[20]
  %Inh: 0%

## COC(=O)C(NC(=O)NC1CCN(c2ccnc(Nc3ccc(F)cc3)n2)C1)c1ccccc1 (centres unmarked) [GSK1379712]
[1]
  %Inh: 18%
[2]
  %Inh: 0%
[3]
  %Inh: 0%
[4]
  %Inh: 16%
[5]; [21]
  %Inh: 4%
[6]
  %Inh: 0%
[7]
  %Inh: 0%
[8]
  %Inh: 12%
[9]
  %Inh: 0%
[10]
  %Inh: 48%
[11]
  %Inh: 8%
[12]
  %Inh: 51%
[13]
  %Inh: 0%
[14]
  %Inh: 9%
[15]
  %Inh: 5%
[16]
  %Inh: 0%
[17]
  %Inh: 0%
[18]
  %Inh: 32%
[19]
  %Inh: 0%
[20]
  %Inh: 2%

## c1ccc(-c2ccnc3[nH]ccc23)cc1 [SB-693578]
[1]
  %Inh: 56%
[2]
  %Inh: 3%
[3]
  %Inh: 0%
[4]
  %Inh: 22%
[5]; [21]
  %Inh: 13%
[6]
  %Inh: 60%
[7]
  %Inh: 0%
[8]
  %Inh: 4%
[9]
  %Inh: 0%
[10]
  %Inh: 34%
[11]
  %Inh: 0%
[12]
  %Inh: 48%
[13]
  %Inh: 2%
[14]
  %Inh: 13%
[15]
  %Inh: 14%
[16]
  %Inh: 47%
[17]
  %Inh: 64%
[18]
  %Inh: 0%
[19]
  %Inh: 0%
[20]
  %Inh: 5%

## O=C(Nc1n[nH]c2nc(-c3cccs3)c(Br)cc12)C1CC1 [SB-735297]
[1]
  %Inh: 0%
[2]
  %Inh: 0%
[3]
  %Inh: 17%
[4]
  %Inh: 93.8%
[5]; 1 µM
  %Inh: 52%
[6]
  %Inh: 0%
[7]
  %Inh: 0%
[8]
  %Inh: 27%
[9]
  %Inh: 58%
[10]
  %Inh: 11%
[11]
  %Inh: 10%
[12]
  %Inh: 16%
[13]
  %Inh: 0%
[14]
  %Inh: 24%
[15]
  %Inh: 0%
[16]
  %Inh: 0%
[17]
  %Inh: 9%
[18]
  %Inh: 0%
[19]
  %Inh: 0%
[20]
  %Inh: 0%

## CNc1nc(-c2ccc3c(N)n[nH]c3c2)cc(N2C[C@@H](C(=O)Nc3ccccc3)CC[C@H]2C)n1 [GSK2298859]
[1]
  %Inh: 0%
[2]
  %Inh: 0%
[3]
  %Inh: 0%
[4]
  %Inh: 26%
[5]; [21]
  %Inh: 0%
[6]
  %Inh: 13%
[7]
  %Inh: 0%
[8]
  %Inh: 0%
[9]
  %Inh: 0%
[10]
  %Inh: 1%
[11]
  %Inh: 0%
[12]
  %Inh: 18%
[13]
  %Inh: 0%
[14]
  %Inh: 0%
[15]
  %Inh: 11%
[16]
  %Inh: 0%
[17]
  %Inh: 0%
[18]
  %Inh: 24%
[19]
  %Inh: 0%
[20]
  %Inh: 0%

## CS(=O)(=O)CCNCc1nc(-c2ccc3ncnc(Nc4ccc(OCc5ccccc5)c(Cl)c4)c3c2)cs1.Cl [GW582764]
[1]
  %Inh: 99.4%
[2]
  %Inh: 4%
[3]
  %Inh: 0%
[4]
  %Inh: 20%
[5]; [21]
  %Inh: 3%
[6]
  %Inh: 32%
[7]
  %Inh: 0%
[8]
  %Inh: 0%
[9]
  %Inh: 0%
[10]
  %Inh: 0%
[11]
  %Inh: 0%
[12]
  %Inh: 44%
[13]
  %Inh: 5%
[14]
  %Inh: 0%
[15]
  %Inh: 4%
[16]
  %Inh: 28%
[17]
  %Inh: 5%
[18]
  %Inh: 0%
[19]
  %Inh: 0%
[20]
  %Inh: 0%
